Lassa entry inh – inhibitors of Lassa virus binding or cell entry; actives 1.2% (n = 300,000); AID 540256; Lassa virus pseudotype entry inhibition, cell reporter; Potency, µM (doses to about 37.9 µM), actives largely listed as inhibitors; calls by dose curve; tested in HEK293 cells; also: nearly all actives have a fitted effect of over 50% in size
AMA1 RON2 block – AMA1-RON2 (P. falciparum) interaction inhibition; AlphaScreen AMA1-biotinylated RON2 peptide binding; actives 0.2% (n = 360,000); Potency, µM (top dose mostly 58.2 µM), hits mostly inhibitors; active = well fitted inhibition curve with a large enough effect; inconclusive = small, poorly fitted or top-dose-only effect; inactive = no such curve, though single readings can be large or run the other way; also: nearly all actives have a fitted effect of over 45% in size
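AMA1 (3D7) with his tag at 25 nM final met compounds first, then biotinylated RON2 peptide at 25 nM; detection used donor plus acceptor beads, 10 µg/mL apiece, read by AlphaScreen after 30 min at room temperature.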
Shiga toxin inh – blocks Shiga toxin action in Vero cells; Vero cells, Shiga toxin protein synthesis inhibition reporter; inhibition, % at 38.7 µM; actives 9.2% (n = 290,000); AID 2315; in the data active = inhibition mostly above about 28%, no sharp cut-off; inactive = mostly below about 43%
MARV entry inh – Marburg virus entry inhibition; Marburg virus pseudotyped entry inhibition, cell reporter; Potency, µM (highest dose often 37.8 µM), actives largely listed as inhibitors; actives 1.8% (n = 300,000); calls by dose curve; tested in HEK293 cells
Cycloheximide cs – affects cycloheximide protein synthesis inhibition readout, counter-screen. cell reporter, cycloheximide protein synthesis inhibition counterscreen. max response, %. actives 12% (n = 300,000). AID 2314; in the data active = max response mostly above about 13%, no sharp cut-off; inactive = mostly below about 14%; also: read at 38.3 µM for the half of the compounds with a filed dose
Each line names hits and unclear results; the compound was inactive in the other large screens. This excerpt belongs to a sample that is enriched for hits.

Fc1ccc(CNCCc2c[nH]c3ccccc23)cc1	MARV entry inh 10µM
O=C(NC1CCCCCC1)c1ccco1	Cycloheximide cs 12 (no result: Lassa entry inh, MARV entry inh)
CC(OC(=O)CCN1C(=O)C2CC=CCC2C1=O)C(=O)Nc1ccc(F)cc1 (stereo not given)	none (no result: Shiga toxin inh, Cycloheximide cs)
O=C(Nc1cccc2cccnc12)c1cccnc1	MARV entry inh inconclusive
Cc1ccoc1C(=O)Nc1cccc2ccccc12	Cycloheximide cs 31 (no result: Lassa entry inh, MARV entry inh)
CCC1(CC)Nc2ccccc2C(=O)N1c1ccc(NC(C)=O)cc1	Cycloheximide cs 12
COc1ccc(CCNC(=O)CSc2ccc(-c3ccncc3)nn2)cc1	none (no result: Lassa entry inh, MARV entry inh)
CC1=C(C(=O)N(C(C)C)C(C)C)CC(CC(=O)NCCc2ccccn2)C(=O)N1CCCN1CCCC1=O (stereo not given)	none (no result: Lassa entry inh, Shiga toxin inh, MARV entry inh, Cycloheximide cs)
O=C(CSC(=O)c1ccccc1)Nc1ccccc1F	none (no result: Shiga toxin inh, Cycloheximide cs)
COc1ccc(Cl)cc1NC(=O)Cc1coc2c(C)c(C)ccc12	MARV entry inh inconclusive (no result: AMA1 RON2 block, Shiga toxin inh, Cycloheximide cs)
CC(=O)c1c(C)[nH]c(C(=O)Nc2ccc(Cl)cc2F)c1C	Lassa entry inh inconclusive, Shiga toxin inh 116, MARV entry inh inconclusive, Cycloheximide cs 32
O=C(Nc1ccc(N2CCOCC2)c(Cl)c1)c1cccc(F)c1	Lassa entry inh inconclusive, Shiga toxin inh 119, Cycloheximide cs 44
CCN(CC)c1ccc2cc(C(=O)Nc3cccnc3N3CCOCC3)c(=O)oc2c1	none (no result: Lassa entry inh, AMA1 RON2 block, MARV entry inh)
COC(=O)CC1COc2ccccc2N1C(=O)/C=C/c1ccccc1 (stereo not given)	none (no result: Lassa entry inh, MARV entry inh)
Cc1ccc(C(=O)n2ncn(C)c2=S)cc1	none (no result: Lassa entry inh, MARV entry inh)
O=C(COC(=O)c1c(F)cccc1Cl)NC1CCCC1	Shiga toxin inh 110, MARV entry inh inconclusive, Cycloheximide cs 51
O=C1CC(C(=O)N2CCCc3ccccc32)CN1c1ccc(Cl)cc1 (stereo not given)	Cycloheximide cs 39
Cc1nn2c(=O)cc(COC(=O)c3ccccc3NC(=O)C(C)C)nc2s1	none (no result: AMA1 RON2 block, Shiga toxin inh, MARV entry inh, Cycloheximide cs)
COc1ccc(CNC(=O)c2cc(COc3c(F)cccc3F)on2)cc1OC	none (no result: Lassa entry inh, MARV entry inh)
CCN(C(=O)CSc1nc(-c2ccccc2)no1)c1cccc(C)c1	none (no result: AMA1 RON2 block, Shiga toxin inh, Cycloheximide cs)
CC(=O)Nc1ccc(S(=O)(=O)c2ccc(N)cc2)cc1N	none (no result: Lassa entry inh, MARV entry inh)
Cc1ccc(-c2ccnc3c(Cl)c(C)nn23)cc1	none
CC(=O)c1ccc(NC(=O)/C(Cl)=C/c2ccccc2)cc1	Lassa entry inh inconclusive, Shiga toxin inh 146.9, MARV entry inh inconclusive, Cycloheximide cs 41.4
COC(=O)N1C(=O)[C@@](c2ccccc2)(C(C)C)N1C(=O)OC	Cycloheximide cs 20 (no result: Lassa entry inh, MARV entry inh)
O=C(Nc1ccc(NC(=O)c2ccco2)nc1)c1cccnc1	Lassa entry inh inconclusive, Shiga toxin inh 54, MARV entry inh inconclusive
O=C(NNC(=S)Nc1ccc(Br)cc1)c1ccccc1	MARV entry inh inconclusive, Cycloheximide cs 22.5
O=C(OCc1ccccc1)N1CCCCC1c1c(Cl)cccc1Br (stereo not given)	none (no result: Lassa entry inh, Shiga toxin inh, MARV entry inh, Cycloheximide cs)
c1cc2c3c(cccc3c1)C(N1CCCCCC1)=N2	MARV entry inh inconclusive
CCC1CN(C(=O)Nc2ccc(C)cc2)c2cc(C)ccc2O1 (stereo not given)	Lassa entry inh inconclusive, MARV entry inh 11µM, Cycloheximide cs 12
COc1ccc(NC2=C(NCCO)C(=O)c3ccccc3C2=O)cc1	Lassa entry inh inconclusive, AMA1 RON2 block inconclusive, Shiga toxin inh 81, MARV entry inh inconclusive, Cycloheximide cs 53
CCCn1c(SCc2nc(-c3ccccc3OCC)no2)nnc1-c1ccc(Cl)cc1	Lassa entry inh inconclusive (no result: AMA1 RON2 block, Shiga toxin inh, Cycloheximide cs)
Cc1ccc(NC2Sc3ccccc3NC2=O)cc1 (stereo not given)	Shiga toxin inh 41, MARV entry inh inconclusive, Cycloheximide cs 22
Cc1ccsc1/C=N/NC(=O)CN1CCN(Cc2ccccc2)CC1	none
Cc1cc(C)n(CC(C)NC(=O)c2cc(COc3ccc(F)c(F)c3)on2)n1 (stereo not given)	Shiga toxin inh 28, Cycloheximide cs 19 (no result: Lassa entry inh, MARV entry inh)
O=[N+]([O-])c1ccccc1N/N=C\c1ccccc1F	AMA1 RON2 block inconclusive, Shiga toxin inh 51, MARV entry inh inconclusive, Cycloheximide cs 48
O=C(Nc1ccc(Cl)cn1)c1ccc2[nH]c(=O)c(=O)[nH]c2c1	Cycloheximide cs 12 (no result: Lassa entry inh, MARV entry inh)
N#CC(=Nc1cccc(F)c1)C1=C(O)c2ccccc2C1=O	none (no result: Lassa entry inh, Shiga toxin inh, MARV entry inh, Cycloheximide cs)
CN(Cc1cccnc1)Cc1cn[nH]c1-c1ccc(-c2ccccc2)cc1	Cycloheximide cs 6.6
CCOC(=O)C1=NN(c2ccccc2)C(=O)/C1=C\c1ccc(N(C)C)cc1	AMA1 RON2 block inconclusive
CCN(CC)c1ccc(NC(=O)CCN2C(=O)c3ccccc3S2(=O)=O)c(C)c1	none (no result: Shiga toxin inh, Cycloheximide cs)
COC(=O)C1=C(C)NC(C)=C(C(=O)OC)C1c1ccc2ccccc2n1	MARV entry inh inconclusive
CCc1nc2ccc(C(=O)NCCCn3ccnc3)cn2c1N(C)C(=O)c1cccc(OC)c1	none (no result: Lassa entry inh, Shiga toxin inh, MARV entry inh, Cycloheximide cs)
CCN(c1cccc(C)c1)S(=O)(=O)c1ccc2c(c1)CCN2C(C)=O	Lassa entry inh inconclusive, MARV entry inh inconclusive
O=C(COC(=O)c1cccs1)Nc1ccc(Cl)cn1	none (no result: Shiga toxin inh, Cycloheximide cs)
COc1c(C)cccc1C(=O)Nc1ccc(N2CCOCC2)c(Cl)c1	Lassa entry inh inconclusive, Shiga toxin inh 121, MARV entry inh inconclusive, Cycloheximide cs 89
Cc1ccc(C)c(S(=O)(=O)c2cn(C)c3cc(N4CCCCC4C)c(F)cc3c2=O)c1 (stereo not given)	none (no result: AMA1 RON2 block, Shiga toxin inh, MARV entry inh, Cycloheximide cs)
COc1ccc(C)cc1NC(=O)n1ncc2c(C)cccc21	none (no result: Lassa entry inh, MARV entry inh)
COc1ccc(OC)c(NC(=O)c2oc3c(c2C)-c2nn(Cc4ccc(Cl)cc4)cc2CC3)c1	none (no result: AMA1 RON2 block, Shiga toxin inh, MARV entry inh, Cycloheximide cs)
Cc1cc(NC(=O)c2ccco2)ncc1NC(=O)CCc1ccccc1	Cycloheximide cs 28
CCOC(=O)N1CCN(Cc2nc3cc(NC(=O)c4ccccc4Cl)ccc3n2C(C)C)CC1	MARV entry inh inconclusive (no result: AMA1 RON2 block, Shiga toxin inh, Cycloheximide cs)
O=C(Cn1nnc2ccccc21)c1ccc(Br)cc1	Shiga toxin inh 48, MARV entry inh inconclusive, Cycloheximide cs 35
CCn1ncc(/C=N\NC(=O)COc2ccccc2)c1C	Shiga toxin inh 67
CCOc1cc(C(=O)O/N=C(\N)c2ccccn2)cc(OCC)c1OCC	Shiga toxin inh 54, Cycloheximide cs 53 (no result: Lassa entry inh, MARV entry inh)
CCOC(=O)c1ccc(C(=O)NNC(=O)C2C3C=CC(C3)C2C(=O)O)cc1 (stereo not given)	none (no result: Lassa entry inh, MARV entry inh)
COCO[C@H]([C@@H](C)C=C(Br)Br)[C@@H](C)COCc1ccc(OC)cc1	none (no result: Lassa entry inh, AMA1 RON2 block, MARV entry inh)
COc1ccc(N2CCN(C(=O)Cc3ccc(S(=O)(=O)N4CCOCC4)s3)CC2)cc1	MARV entry inh inconclusive
CC1CCN(S(=O)(=O)c2ccc(NC(=O)C3CSC4(C)CCC(=O)N34)cc2)CC1 (stereo not given)	none (no result: Shiga toxin inh, Cycloheximide cs)
CCCCn1c(N)c(N(CC(C)C)C(=O)CSc2nnc(-c3ccc(Cl)cc3)o2)c(=O)[nH]c1=O	none (no result: Shiga toxin inh, Cycloheximide cs)
CCc1nnc(NC(=O)c2c(C)nn(-c3ccccc3)c2Cl)s1	Cycloheximide cs 42.4
